PTHR1 ag = agonists of human PTHR1 parathyroid hormone receptor | Q03431 | HEK293 GP2 PTHR1 cells, GloSensor cAMP luminescence, 1 h | 410,000 compounds, 0.075% hits | Potency, µM (top dose mostly 115 µM), actives largely listed as activators; further: nearly all actives have a fitted effect of over 55% in size
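HEK-293-derived GP2 cells expressing PTHR1 and a GloSensor cAMP reporter, 3,000/well, plated overnight, given luciferin plus IBMX (each 0.5 mM as added) for 1 h at 37 °C, then compound for 1 h at 37 °C. Luminescence was read after 15 min at room temperature.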
BRCA1 expr act = BRCA1 expression activation. MCF7-BRCA1-FFLuc reporter, luminescence, 48 h; response scale: scaled: vehicle 0%, 10 µM genistein 100%. Potency, µM (series often up to 46.1 µM), actives largely listed as activators. 380,000 compounds, 1.1% hits; further: nearly all actives have a fitted effect of over 80% in size
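MCF7 cells carrying a BRCA1-firefly luciferase reporter (2000 cells/well, phenol-red free MEM) were attached for 2 h at 37 °C, then given compounds for 48 h. Luminescence was read 15 min after luciferase reagent; activity normalized to genistein (10 microM) and DMSO.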
D3 antag = D3 dopamine receptor (human) antagonism; D3R cells, DiscoveRx beta-arrestin luminescence, antagonist mode; active compounds read low; max response, negative = inhibition, %; 360,000 compounds, 2.5% hits; AID 652054; in the data active means max response below about -50%; inconclusive means no clear call, values can overlap the other calls
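Cells plated overnight at 1500 cells/well, then exposed to library compounds with dopamine controls for 90 minutes at 37 degrees C. DiscoveRx reagent added for 30–60 minutes at room temperature; luminescence read, quantitative HTS format.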
RGS4 inh = blocks human RGS4-accelerated GTP hydrolysis; P49798; Transcreener GDP fluorescence polarization, RGS4-accelerated GTP hydrolysis; Potency, µM (top dose mostly 114 µM), usual class: inhibitors; 390,000 compounds, 0.039% hits; further: nearly all actives have a fitted effect of over 75% in size
Target sequence (P49798 whole entry, looked up): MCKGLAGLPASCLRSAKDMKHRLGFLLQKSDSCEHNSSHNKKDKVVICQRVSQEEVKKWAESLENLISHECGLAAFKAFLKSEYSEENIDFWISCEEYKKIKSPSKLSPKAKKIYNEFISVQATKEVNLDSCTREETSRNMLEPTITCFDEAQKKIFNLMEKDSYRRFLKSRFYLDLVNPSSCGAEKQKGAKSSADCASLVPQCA
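MLSMR compounds (23 nl, pin-transferred) preincubated 10 min at room temperature with a 500nM (2x) first reagent, then RGS4 at 900nM (2x) plus Transcreener GDP mix added; fluorescence polarization (620/688 nm) read before and after 90 min at 30 °C.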
B2AR arrestin = recruits beta-arrestin to the human beta2-adrenergic receptor; P07550; beta-arrestin recruitment to beta2AR, cell-based reporter; Potency, µM (titrated, usually from 46.1 µM), most hits filed as activators; 330,000 compounds, 0.02% hits; further: nearly all actives have a fitted effect of over 65% in size
Target sequence (P07550 whole entry, looked up): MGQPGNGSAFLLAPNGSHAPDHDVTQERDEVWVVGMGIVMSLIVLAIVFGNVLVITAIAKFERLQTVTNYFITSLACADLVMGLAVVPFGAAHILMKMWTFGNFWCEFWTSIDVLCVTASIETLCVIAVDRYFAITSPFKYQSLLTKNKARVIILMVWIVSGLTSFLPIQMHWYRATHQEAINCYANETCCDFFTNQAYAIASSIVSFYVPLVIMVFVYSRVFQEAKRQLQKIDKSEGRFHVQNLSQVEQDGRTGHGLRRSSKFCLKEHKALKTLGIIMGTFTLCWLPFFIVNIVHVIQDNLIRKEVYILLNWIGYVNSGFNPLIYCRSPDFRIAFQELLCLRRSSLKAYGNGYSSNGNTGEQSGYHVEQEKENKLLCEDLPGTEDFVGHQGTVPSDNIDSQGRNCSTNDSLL
DRD3 agonist = D3 dopamine receptor (human) agonism; max activation, %; P35462; 410,000 compounds, 0.58% hits; D3R DiscoveRx beta-arrestin cells, luminescence, 90 min; in the data active means max activation above about 30%
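Agonist-mode cell screen: cells plated at 1500/well and incubated overnight at 37 °C, then exposed to library compounds for 90 min at 37 °C. Detection reagent was added for 30–60 min at room temperature, and luminescence was read.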
Hits are given with their value; 0 = inactive; ? = inconclusive; - = not tested or not shown; ! = a repeat was not active; [ ] = another dose, or the depositor's remark. Sampled rows, rich in hits. Any-hit rate of the full collection: about 3.7%. Unless noted, the call rests on the fitted dose curve; in most records, active means well fitted curve in the direction sought with a large enough effect; inconclusive means small, poorly fitted or top-dose-only effect, or another doubt; inactive means no such curve, though single readings can be large; an effect the other way counts as inactive or inconclusive.

SMILES | PTHR1 ag | BRCA1 expr act | D3 antag | RGS4 inh | B2AR arrestin | DRD3 agonist
O=C/C=C/c1c(-c2ccccc2)cc2oc3ccccc3cc1-2 | 0 | 0 | -66 | ? | 0 | 0
c1ccc(C2CCC(N3CCN(c4ccccc4)CC3)CC2)cc1 (stereo not drawn) | 0 | 0 | -52.2 | 0 | 0 | 0
COc1ccc(/C=C/c2nnc(NC(C)=O)s2)cc1 | 0 | ? | 0 | ? | 0 | 0
CN(Cc1ccc(Cl)s1)C(=O)CN1C(=O)N(C)C2(CCCCC2)C1=O | 0 | 0 | 0 | 0 | 0 | 0
COc1cccc(C=Nc2ccccc2C(=O)Nc2nccs2)c1OC | 0 | ? | -73.7 | 0 | 0 | 0
CC(C)(CO)Nc1nc(Cl)nc(NC2CCCCC2)n1 | 0 | 0 | 0 | 0 | 0 | 34
COc1cc(-c2nc(S(=O)(=O)c3ccc(Br)cc3)c(N3CCOCC3)o2)cc(OC)c1OC | 0 | - | - | 0 | - | 0
COc1ccc(C(CNC(=O)c2cc3ccccc3o2)N2CCCC2)cc1 (stereo not drawn) | 0 | 0 | -84 | 0 | 0 | 0
COc1ccccc1N1CCN(C(=O)c2oc3ccccc3c2NC(=O)C(C)Oc2ccccc2)CC1 (stereo not drawn) | 0 | - | - | 0 | - | 0
O=C(NCCO)N1c2ccccc2Sc2ccccc21 | 0 | 0 | 0 | 0 | 0 | 0
COc1ccc(OC)c(-c2cc(C(=O)Nc3cc(C)on3)no2)c1 | 0 | 0 | ? | 0 | 0 | 0
Cc1cccc(CN2CCN(c3ncccn3)CC2)c1 | 0 | 0 | 0 | 0 | 0 | 0
CCCc1cc(C(=O)NCCc2ccccc2)no1 | 0 | 4µM | 0 | 0 | 0 | 0
C[C@H](NC(=O)C1CCN(S(=O)(=O)c2ccccc2)CC1)C(=O)NCc1cccnc1 | 0 | 0 | 0 | - | - | 0
COc1ccc(Nc2cc(C)c3c(O)cccc3n2)cc1 | 0 | ? | 0 | 0[11.4 µM] | 0 | 0
O=C(Nc1ccc(SC(F)F)cc1)c1ccc(F)cc1 | 0 | 3.16µM | 0 | 0 | 0 | 0
Nc1ccc2c(c1)C(=O)N(c1ccc3ccccc3c1)C2=O | - | 11.2µM | - | 0 | - | -
Cc1ccc(Cl)cc1-n1c(=O)c2sc3ccccc3c2n(CC(=O)NC2CCCC2)c1=O | 0 | 0 | - | 0 | - | 0
COC(=O)Nc1ncc(CN2CCC(c3ccccc3)CC2)s1 | 0 | 0 | -54.3 | 0 | 0 | 0
O=C(Cn1nc(C(F)(F)F)c2c1CCCC2)NC1CCCC1 | 0 | 0 | -55.1 | 0 | 0 | 0
O=C1N(CN2CCN(Cc3ccccc3)CC2)c2ccccc2C12OCCCO2 | 0 | 0 | 0 | 0 | 0 | 0
COc1ccc(C(CNC(=O)c2cccc(S(=O)(=O)Nc3ccc(F)cc3)c2)N2CCCCC2)cc1 (stereo not drawn) | 0 | 0 | -72 | 0 | - | 0
O=C(NCCc1ccccc1)c1n[nH]c2ccccc12 | 0 | 3.2µM | 0 | 0 | 0 | 0
Cc1ccc(C(=O)Nc2ccccc2C(=O)O)cc1S(=O)(=O)Nc1ccc(Br)cc1 | 0 | 0 | 0 | 0 | - | 34
Cc1ccc(-c2ccc(/C=C(\C#N)C(N)=S)n2C)cc1 | 0 | 0 | 0 | 0 | 0 | 0
SMILES | PTHR1 ag | BRCA1 expr act | D3 antag | RGS4 inh | B2AR arrestin | DRD3 agonist
COc1ccc(OCC(O)CN2CCOCC2)cc1 (stereo not drawn) | 0 | 0 | 0 | 0 | 0 | 0
Cc1ccsc1CCN1C(=O)N(c2ccccc2)C(=O)C1CC(=O)Nc1ccc(Cl)cc1 (stereo not drawn) | 0 | - | - | 0 | - | 0
Cn1ccnc1SCC(=O)Nc1cccc(C(F)(F)F)c1 | 0 | 0 | 0 | 0 | 0 | 0
N/C(CS(=O)(=O)c1ccccn1)=N\OC(=O)c1ccccc1Cl | 0 | 2.5µM | 0 | 0 | 0 | 0
CCN1/C(=C/C(C)=C/c2sc3ccccc3[n+]2CC)Sc2ccccc21 | 0 | 0 | -59! | ? | 0 | 0
O=C(NC(=S)NC1CCN(Cc2ccccc2)CC1)c1ccc(F)cc1 | 0 | 0 | ? | 0 | 0 | 0
c1ccc(-c2nc3ccccc3s2)nc1 | 0 | 8.91µM | 0 | 0 | 0 | 0
CCCCN(CC)CCCNC(=O)c1cc2c(-c3ccc(OC)c(OC)c3)nn(C)c2s1 | 0 | 0 | -97.9 | 0 | 0 | 0
COc1ccc(C(CNC(=O)c2ccc(C)o2)N2CCOCC2)cc1 (stereo not drawn) | 0 | 0 | 0 | 0 | 0 | 0
O=C(NCCCn1cccn1)c1cc(COc2ccccc2)on1 | 0 | 11µM | 0 | - | - | 0
Oc1c(C(c2ccccn2)N2CCC(Cc3ccccc3)CC2)cc(Cl)c2cccnc12 (stereo not drawn) | 0 | 0 | -111.9 | 0 | ? | 0
O=[N+]([O-])c1ccc(S(=O)Cc2ccccc2)c([N+](=O)[O-])c1 (stereo not drawn) | 0 | 0 | -101.9 | 0 | - | 0
COc1ccc(S(=O)(=O)Nc2cccc3c2O[C@@H](CN(C)Cc2ccc(C(=O)O)cc2)[C@@H](C)CN([C@H](C)CO)C3=O)cc1 | 0 | 0 | 0 | 0 | 0 | 50
CN(CCc1ccccc1)C1CCCN(S(=O)(=O)c2cccc(F)c2)C1 (stereo not drawn) | 0 | 0 | -63.4 | 0 | 0 | 0
CCC(O)c1cnc(OCc2ccccc2)nc1OCc1ccccc1 (stereo not drawn) | 0 | 0 | 0 | - | - | 0
CN(C)/C=C/C(=O)c1ccc(-c2ccc(Cl)cc2Cl)o1 | 0 | 11µM | 0 | 0 | 0 | 0
CN1CCN(C(=O)c2cccc3c(-c4ccc(F)c(F)c4)coc23)CC1 | 0 | 0 | -100 | - | - | 0
CC(=O)Nc1ccc(NC(=O)CSc2nnc(-c3ccccc3)n2Cc2ccc3c(c2)OCO3)cc1 | 0 | 0 | -102.7 | 0 | 0 | 0
O=S(=O)(c1ccccc1)n1nc(-c2ccc(Cl)cc2)nc1NCc1ccc(F)cc1 | ? | 0 | - | 0 | - | 0
CCC(C)c1ccccc1OCCCN(C)Cc1ccccc1 (stereo not drawn) | 0 | 0 | -60 | 0 | 0 | 0
CCCCCn1cnc2sc(-c3ccccc3)cc2c1=O | 0 | 5µM | 0 | 0 | 0 | 0
CN(CC(=O)Nc1cc(C(F)(F)F)ccc1-n1cncn1)Cc1ccccc1N1CCOCC1 | 0 | 0 | 0 | 0 | - | 0
CCOc1ccc(NC(=O)N2CCN3CCCCC3C2)cc1 (stereo not drawn) | 0 | - | - | 0 | - | 0
Cc1cccc(Nc2nc(N)nc(CN3CCC(C(N)=O)CC3)n2)c1C | 0 | 0 | 0 | 0 | 0 | 0

Assay outcomes (PubChem BioAssay)
